SMILES strings stand for the structures. The panel holds about 83,000 compounds, 20% with a hit somewhere; the sample as a whole holds those more often.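 Compound tested at a single concentration for 48 hours in 96-well plates; a percent growth value below 10 was scored as active.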 A number with no mark means an inactive call. Activity calls are given as the source filed them.

For the test, the system named is OVCAR-5 ovarian. Nature of the test: NCI-60 one-dose screen, 48 h (100 = growth as untreated, 0 = no growth, -100 = all killed). To be noted: 10 µM unless noted.
With `O=C(O)c1nn(-c2ccc(Cl)cc2)nc1N1CCCC1`, the growth was 94.9%.

Take `COCCNC(=O)Cc1cc(-c2ccc(Cl)cc2)n(-c2ccccc2)c1C`: the growth was 90%.

For `O=C(Nc1ccc(Oc2cccc(F)c2)c(Cl)c1)c1cnccn1`, the growth is 56.6%.

In the case of `CC(=O)[C@H]1CC[C@]2(C)[C@@H]1CC[C@@H]1[C@@]3(C)C/C(=C/c4cccnc4)C(=O)C(C)(C)[C@@H]3CC[C@]12C`, the growth is 132%.

Consider `C=C(C)Cn1c(SCC(=O)c2cccs2)nc2sc3c(c2c1=O)CCCC3`, for which the growth is 71.2%.

In the case of `Cc1ccc(C(=O)Nc2ccc(CN3CCN(C)CC3)c(C(F)(F)F)c2)cc1C#Cc1cnc(N)c2ccccc12`, the growth is 2.98% (active).

For the compound `COc1cc(C2CC(c3cccc(Nc4ccncc4)c3)=Nc3c(N)ncnc3N2)cc(OC)c1OC` (stereo not given), the growth was 111%.

Consider `CO[C@]12C=C/C(=C(/C(=O)OCc3cccnc3)C(=O)CCCCCCCC[C@]3(OC)C=C/C(=C(/C(=O)OCc4cccnc4)C(=O)CCCCCCCC1)O3)O2`, for which the growth was -52.1% (active).

`CCOC(=O)CSc1nc2sc3c(c2c(=O)n1-c1ccccc1)CCCCC3`: the growth was 103%.

On to `CN1CCN(Cc2ccc(NC(=O)c3cncc(C#Cc4cnc(N)c5ccc(C#N)cc45)c3)cc2C(F)(F)F)CC1`, for which the growth was -79.6% (active).

In the case of `CCOC(=O)C1=C(c2ccccc2)N=C2SC=C(c3cccc([N+](=O)[O-])c3)N2C1c1ccc(O)cc1` (stereo not given), the growth is 100%.

Take `CCn1c2ccccc2c2cc(C(O)c3cccc4ncccc34)ccc21` (stereo not given): the growth is 48.7%.

For `Cc1c(Cl)cccc1NC(=O)c1sc2nc3c(cc2c1N)CCCC3`, the growth was 75.7%.

On to `O=C(/C=C/c1ccco1)Nc1ncc(Cc2ccc(F)cc2)s1`, for which the growth was 32.5%.

For `COc1nc2ccccc2cc1/C=[N+](\[O-])c1ccccc1`, the growth is 97.4%.

As to `COc1ccc(-c2ccc(-c3ccc(C(=N)N)o3)o2)cc1`, the growth is 38.4%.

Consider `C=C(C[n+]1ccccc1)[C@@H]1CC[C@]2(C(=O)OC)CC[C@]3(C)[C@H](CC[C@@H]4[C@@]5(C)CCC(=O)C(C)(C)[C@@H]5CC[C@]43C)[C@@H]12`, for which the growth was 101%.

`COc1cccc(C(=O)Nc2cccc(NC(=O)c3ccccn3)c2)c1`: the growth was 94.3%.

Turning to `N#CC1=C(N)Oc2c(ccc3cccnc23)C1c1ccccc1` (stereo not given), the growth was 56.3%.

Consider `COc1ccc(C2=NN(C=O)C(c3ccc(Oc4nc5c(c(=O)n(C)c(=O)n5C)n4C)c(OC)c3)C2)cc1` (stereo not given), for which the growth was 96.6%.

On to `CCCS(=O)(=O)Nc1cccc(Nc2ncnc3cc(NC(=O)CCl)ccc23)c1Cl`, for which the growth is -65% (active).

Regarding `Cn1cc(-c2csc(-c3cn(C)c4ccc(F)cc34)n2)c2cnccc21`, the growth was 25.6%.

`C=C(C)[C@@H]1CC[C@]2(C(=O)NC(C)=O)CC[C@]3(C)[C@H](CC[C@@H]4[C@@]5(C)CCCNC(C)(C)[C@@H]5CC[C@]43C)[C@@H]12`: the growth was 67.9%.

As for `COc1cccc(CNc2nnc(C)c(C)n2)c1O`, the growth is 108%.

Regarding `O=C(/C=C/c1ccc(Cl)cc1)c1ccc(-n2cc(CN3CCN(c4cc5c(cc4F)c(=O)c(C(=O)O)cn5C4CC4)CC3)nn2)cc1`, the growth was 100%.

As for `COc1cccc2cc(N(C)c3nc(C)nc4c3CCC4)ccc12`, the growth was 52.2%.

Turning to `O=C(O)CCCN1C(=O)CSC1=S`, the growth was 106%.

`Cc1c2cnccc2c(C)c2c1c1cc(C(=O)O)ccc1n2C`: the growth was 9.91% (active).

As to `C=C1C(=O)O[C@H]2[C@H]1CC/C(CNC(=O)/C=C/c1cc(OC)c(OC)c(OC)c1)=C\CC[C@@]1(C)O[C@@H]21`, the growth was 15.9%.

For the compound `Cc1nc2ccccc2c(/C=C/c2ccc(Br)cc2)c1C(=O)/C=C/c1ccccc1`, the growth was -18% (active).

`CC(=O)O[C@H]1C[C@@]2(C)[C@@H](C[C@@H](O)[C@H]3[C@@]4(C)CC[C@H](N5CCCC5)[C@@H](C)[C@@H]4CC[C@@]32C)/C1=C(\CCC=C(C)C)C(=O)O`: the growth was 102%.

`O=C(O)c1cc2ccccc2s1`: the growth is 103%.

Regarding `CC(=O)OCCOc1cc(Cl)c(Cl)cc1Cl`, the growth is 90.6%.

On to `CCN1CCN(c2nc(NNC(=O)c3ccc(OC)cc3)nc(N3CCN(C(c4ccccc4)c4ccccc4)CC3)n2)CC1`, for which the growth is 106%.

Consider `Cc1cc(=O)oc2cc(Oc3nc(-c4ccccc4)cn4c(-c5ccccc5)cnc34)ccc12`, for which the growth is 105%.

`CN(Cc1ccccc1)c1nc(Cl)c(C2CC(c3ccc(Cl)cc3)=NN2c2cc(Cl)cc(Cl)c2)s1` (stereo not given): the growth is 113%.

For `COC(=O)c1c(C)nc(C)c2c1C(=O)C(Br)=C(NCCCCO)C2=O`, the growth was 101%.

On to `COc1cc(/C=C/c2cc(/C=C/c3ccc(O)c(OC)c3)n(C(=O)Nc3ccc(C)cc3C)n2)ccc1O`, for which the growth is -4.24% (active).

On to `Cc1cc2nc(C(Cl)Cl)nc(-c3ccccc3)n2n1`, for which the growth is 78.8%.

Take `CN1C(=O)N(C)C2C1NN=c1s/c(=C\c3ccccc3F)c(=O)n12` (stereo not given): the growth is 25.6%.

The values are drawn from PubChem BioAssay (NCI).
